{"source": "PubChem BioAssay (Tox21)", "note": "Several values for one entry are separate records, joined by “and”; a condition that tells them apart may be missing. Equal entries are not always repeated. Records with an inconclusive call do not appear. Entries that show only a call come without a potency. Activity calls are given as the source filed them. Unless noted, calls follow the shape of the dose curve; as a rule, active = well fitted cell-killing curve with a large enough effect in the repeat runs; inconclusive = weak or mixed curves, or effect the other way; inactive = flat fitted curve, though single readings scatter."}
{"assay": "qHTS assay to identify small molecule antagonists of the estrogen receptor alpha (ER-alpha) signaling pathway using the BG1 cell line (AID 743080; calls by dose curve;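 also: BG1 cells stimulated with 17beta-estradiol alongside compound; nearly all actives have a fitted effect of over 25% in size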)", "settings": "BG1Luc4E2 ERE-luciferase antagonist mode, luminescence; series mostly up to 70.3 µM", "how_it_was_run": "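Luminescence from a 4×ERE-luciferase reporter in BG1-Luc-4E2 cells served as read-out. Cells, pre-cultured 5 days in stripped-serum phenol-red-free medium, were exposed to compound with 17beta-estradiol co-stimulation for 21.5 h at 37 C.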"}
{"smiles": "CC(C)=CC=O", "Potency": "inactive"}
{"smiles": "CC(=O)Nc1ccc(N)cc1", "Potency": "inactive"}
{"smiles": "O=S1OCCO1", "Potency": "inactive"}
{"smiles": "CCOC(=O)CC(=O)C(=O)OCC", "Potency": "inactive"}
{"smiles": "CC(COc1ccc(C(C)(C)C)cc1)OS(=O)OCCCl", "note": "(configuration not stated)", "Potency": "inactive"}
{"smiles": "CCCOC(=O)c1ccc(C(=O)OCCC)nc1", "Potency": "inactive"}
{"smiles": "CCCCCCCCCCCCCCCCBr", "Potency": "inactive"}
{"smiles": "OCC1CC=CCC1", "note": "(configuration not stated)", "Potency": "inactive"}
{"smiles": "CCCCCC=CCC=CCCCCCCCC(=O)OCC", "Potency": "inactive"}
{"smiles": "COc1cc2c(N3CCN(C(=O)Nc4ccc(OC(C)C)cc4)CC3)ncnc2cc1OCCCN1CCCCC1", "Potency": "inactive"}
{"smiles": "CC(=O)[C@H]1CC[C@H]2[C@@H]3C=CC4=CC(=O)CC[C@@]4(C)[C@@H]3CC[C@]12C", "Potency": "inactive"}
{"smiles": "CCCCCCCCCCCCCCC[C@H](O)[C@@H](N)CO", "Potency": "inactive"}
{"smiles": "O=C(O)c1cccnc1C(=O)O", "Potency": "inactive"}
{"smiles": "Oc1ccc(Nc2ccccc2)cc1", "Potency": "inactive"}
{"smiles": "COC(=O)[C@@H]1CC2=CC(=O)CC[C@]2(C)[C@@]23O[C@@H]2C[C@@]2(C)[C@@H](CC[C@@]24CCC(=O)O4)[C@H]13", "Potency": "inactive"}
{"smiles": "COCC(O)CO", "note": "(configuration not stated)", "Potency": "inactive"}
{"smiles": "CCC(=O)OC/C=C/c1ccccc1", "Potency": "inactive"}
{"smiles": "O=Cc1c(Cl)cccc1Cl", "Potency": "inactive"}
{"smiles": "CC(C)CCCC(=O)O", "Potency": "inactive"}
{"smiles": "CCCOCCOCCO", "Potency": "inactive"}
{"smiles": "CC1CN(c2cc3c(cc2F)c(=O)c(C(=O)O)cn3-c2ccc(F)cc2F)CCN1", "note": "(configuration not stated)", "Potency": "inactive"}
{"smiles": "CC(C)(CCl)c1ccccc1", "Potency": "inactive"}
{"smiles": "Nc1ccc(Cl)cc1[N+](=O)[O-]", "Potency": "inactive"}
{"smiles": "CC(Cl)C(Cl)Cl", "note": "(configuration not stated)", "Potency": "inactive"}
{"smiles": "Cc1nc2ccccc2s1", "Potency": "inactive"}
{"smiles": "C=CCCCCCCCCCCCCCCCC", "activity change, negative = inhibition": "2.27% [at 8.47 µM] (inactive)"}
{"assay": "qHTS assay to identify small molecule antagonists of the estrogen receptor alpha (ER-alpha) signaling pathway using the BG1 cell line - cell viability counter screen (AID 743081);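 also: compound given together with 17beta-estradiol as the ER stimulus; nearly all actives have a fitted effect of over 45% in size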; also: potency is read from the fitted curve at half-maximal effect", "settings": "BG1Luc4E2 viability, CellTiter-Fluor, 22 h; series mostly up to 70.3 µM"}
{"smiles": "Fc1ccccc1[C@@H](F)COC1CCC(Nc2ncnc3[nH]ncc23)CC1", "note": "(some centres not stated)", "Potency": "inactive"}
{"smiles": "CC(C)=CC=O", "Potency": "inactive"}
{"smiles": "CC(=O)Nc1ccc(N)cc1", "Potency": "inactive"}
{"smiles": "O=S1OCCO1", "Potency": "inactive"}
{"smiles": "CCOC(=O)CC(=O)C(=O)OCC", "Potency": "inactive"}
{"smiles": "CC(COc1ccc(C(C)(C)C)cc1)OS(=O)OCCCl", "note": "(configuration not stated)", "Potency": "inactive"}
{"smiles": "CCCOC(=O)c1ccc(C(=O)OCCC)nc1", "Potency": "inactive"}
{"smiles": "CCCCCCCCCCCCCCCCBr", "Potency": "inactive"}
{"smiles": "C=CC(=C)CCCC(C)(C)OC(C)=O", "Potency": "inactive"}
{"smiles": "OCC1CC=CCC1", "note": "(configuration not stated)", "Potency": "inactive"}
{"smiles": "CO[C@H]1C=CO[C@@]2(C)Oc3c(C)c(O)c4c(O)c(c5c(c4c3C2=O)=NC2(CCN(CC(C)C)CC2)N=5)NC(=O)/C(C)=C\\C=C/[C@H](C)[C@H](O)[C@@H](C)[C@@H](O)[C@@H](C)[C@H](OC(C)=O)[C@@H]1C", "Potency": "26.6 µM (active) and 53.3 µM (active)"}
{"smiles": "CCCCCC=CCC=CCCCCCCCC(=O)OCC", "Potency": "inactive"}
{"smiles": "CC(=O)[C@H]1CC[C@H]2[C@@H]3C=CC4=CC(=O)CC[C@@]4(C)[C@@H]3CC[C@]12C", "Potency": "inactive"}
{"smiles": "CCCCCCCCCCCCCCC[C@H](O)[C@@H](N)CO", "Potency": "inactive"}
{"smiles": "O=C(O)c1cccnc1C(=O)O", "Potency": "inactive"}
{"smiles": "Oc1ccc(Nc2ccccc2)cc1", "Potency": "inactive"}
{"smiles": "CC1(C)C2=CCCC(C)(C)[C@]23CC[C@H]1C3", "Potency": "inactive"}
{"smiles": "COC(=O)[C@@H]1CC2=CC(=O)CC[C@]2(C)[C@@]23O[C@@H]2C[C@@]2(C)[C@@H](CC[C@@]24CCC(=O)O4)[C@H]13", "Potency": "inactive"}
{"smiles": "COCC(O)CO", "note": "(configuration not stated)", "Potency": "inactive"}
{"smiles": "CCC(=O)OC/C=C/c1ccccc1", "Potency": "inactive"}
{"smiles": "O=Cc1c(Cl)cccc1Cl", "Potency": "inactive"}
{"smiles": "c1cnc2c(n1)CCCC2", "Potency": "inactive"}
{"smiles": "C[Si]1(C)O[Si](C)(C)O[Si](C)(C)O1", "Potency": "inactive"}
{"smiles": "COC(OC)(C(=O)c1ccccc1)c1ccccc1", "Potency": "inactive"}
{"smiles": "CC(C)CCCC(=O)O", "Potency": "inactive"}
{"smiles": "CCCOCCOCCO", "Potency": "inactive"}
{"smiles": "CC(C)(CCl)c1ccccc1", "Potency": "inactive"}
{"smiles": "Nc1ccc(Cl)cc1[N+](=O)[O-]", "Potency": "inactive"}
{"smiles": "CC(Cl)C(Cl)Cl", "note": "(configuration not stated)", "Potency": "inactive"}
{"smiles": "Cc1nc2ccccc2s1", "Potency": "inactive"}
{"smiles": "C=CCCCCCCCCCCCCCCCC", "activity change, negative = cytotoxicity": "4.81% [at 8.47 µM] (inactive)"}
